{
  "source": "the supplement of paper PMC4166925",
  "note": "± gives the standard deviation of the averaged measurements. In all, about 33,000 sequences were measured (“E-score (dimensionless, -0.5 to 0.5)”: median about -0.046, highest 2% from about 0.36 on). This excerpt belongs to a sample that is enriched for the highest values.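 Also: protein at 200 nM in PBS on universal double-stranded arrays.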",
  "data": [
    {"system": "T1, SpTbr T-box DNA-binding domain (GST fusion)", "T1 sequence": "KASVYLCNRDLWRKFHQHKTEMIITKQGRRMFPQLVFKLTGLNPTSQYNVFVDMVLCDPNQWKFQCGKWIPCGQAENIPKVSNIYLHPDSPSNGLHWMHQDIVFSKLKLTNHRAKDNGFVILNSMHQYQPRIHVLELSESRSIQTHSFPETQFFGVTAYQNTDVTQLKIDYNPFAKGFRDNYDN", "test": "PBM E-score of 8-mer (E-score (dimensionless, -0.5 to 0.5)); Tbr is Tbrain of the sea star Patiria miniata (Pm) or the sea urchin Strongylocentrotus purpuratus (Sp); higher = stronger binding preference", "conditions": "the construct has about 5 more residues each side", "method": "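Universal protein-binding microarray (Agilent AMADID 016060, 60-bp probes with a 35-bp variable region) incubated with 200 nM GST-fused Strongylocentrotus purpuratus Tbr T-box DNA-binding domain (residues 362-554) in PBS pH 7.5. Scored for every ungapped 8-mer (given with its reverse complement) as E-score (range -0.5 to 0.5; >0.45 counts as bound) and Z-score of median probe intensity. Two replicate arrays (datasets 1 and 2).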", "values": [
      {"sequence": "ATCGTCAT", "PBM E-score of 8-mer": "-0.00478 ± 0.05"},
      {"sequence": "CGCACCGC", "PBM E-score of 8-mer": "0.228 ± 0.031"},
      {"sequence": "GACCTCAC", "PBM E-score of 8-mer": "0.137 ± 0.049"},
      {"sequence": "GAGTTAGC", "PBM E-score of 8-mer": "0.0856 ± 0.074"},
      {"sequence": "CCAGTTGA", "PBM E-score of 8-mer": "0.0132 ± 0.086"},
      {"sequence": "CTGTGTCA", "PBM E-score of 8-mer": "0.247 ± 0.015"},
      {"sequence": "AGGTGCTA", "PBM E-score of 8-mer": "0.4822 ± 0.0033"},
      {"sequence": "CGACGCGA", "PBM E-score of 8-mer": "0.159 ± 0.068"},
      {"sequence": "AAAGTGTA", "PBM E-score of 8-mer": "0.112 ± 0.073"},
      {"sequence": "AATGGCTG", "PBM E-score of 8-mer": "-0.183 ± 0.012"},
      {"sequence": "ACAGCTCC", "PBM E-score of 8-mer": "0.157 ± 0.0081"},
      {"sequence": "GCCGCGAA", "PBM E-score of 8-mer": "0.343 ± 0.0045"},
      {"sequence": "AAGTGTTC", "PBM E-score of 8-mer": "0.226 ± 0.11"},
      {"sequence": "ACGGTTAC", "PBM E-score of 8-mer": "-0.0916 ± 0.0079"},
      {"sequence": "GGACAACA", "PBM E-score of 8-mer": "0.0909 ± 0.012"},
      {"sequence": "AACACTTA", "PBM E-score of 8-mer": "0.386 ± 0.031"},
      {"sequence": "TGGTGACA", "PBM E-score of 8-mer": "0.39 ± 0.0062"},
      {"sequence": "GGGTGTAC", "PBM E-score of 8-mer": "-0.0335 ± 0.078"},
      {"sequence": "CAAGGTGG", "PBM E-score of 8-mer": "0.311 ± 0.015"},
      {"sequence": "GGGTGCAA", "PBM E-score of 8-mer": "0.271 ± 0.017"},
      {"sequence": "AATGCGAT", "PBM E-score of 8-mer": "0.0396 ± 0.031"},
      {"sequence": "GCTCGCCA", "PBM E-score of 8-mer": "0.231 ± 0.017"},
      {"sequence": "ACGTGTTC", "PBM E-score of 8-mer": "0.1884 ± 0.00041"},
      {"sequence": "GGCCACAC", "PBM E-score of 8-mer": "0.3886 ± 0.00083"},
      {"sequence": "AAATGTGT", "PBM E-score of 8-mer": "0.435 ± 0.0081"},
      {"sequence": "GCAAACCC", "PBM E-score of 8-mer": "-0.0464 ± 0.01"},
      {"sequence": "AATGCAGT", "PBM E-score of 8-mer": "-0.188 ± 0.028"},
      {"sequence": "CTGCGACA", "PBM E-score of 8-mer": "0.198 ± 0.036"},
      {"sequence": "CCGATCAA", "PBM E-score of 8-mer": "0.0887 ± 0.014"},
      {"sequence": "CATTCACC", "PBM E-score of 8-mer": "-0.0478 ± 0.011"},
      {"sequence": "AGTTAACA", "PBM E-score of 8-mer": "0.334 ± 0.023"},
      {"sequence": "ACATATCC", "PBM E-score of 8-mer": "-0.0962 ± 0.058"},
      {"sequence": "ATGCACGC", "PBM E-score of 8-mer": "-0.0415 ± 0.12"},
      {"sequence": "GCTGTGGA", "PBM E-score of 8-mer": "0.151 ± 0.058"},
      {"sequence": "ATCCAGAG", "PBM E-score of 8-mer": "-0.25 ± 0.021"},
      {"sequence": "GACTGTGC", "PBM E-score of 8-mer": "-0.124 ± 0.033"},
      {"sequence": "CTGTCATA", "PBM E-score of 8-mer": "0.122 ± 0.036"},
      {"sequence": "ATCACAGG", "PBM E-score of 8-mer": "0.227 ± 0.05"},
      {"sequence": "AACCTCTA", "PBM E-score of 8-mer": "-0.187 ± 0.065"},
      {"sequence": "CTGACACA", "PBM E-score of 8-mer": "0.356 ± 0.022"},
      {"sequence": "AGACCTTG", "PBM E-score of 8-mer": "-0.19 ± 0.022"},
      {"sequence": "ACGTTCAC", "PBM E-score of 8-mer": "0.369 ± 0.0053"},
      {"sequence": "GCAGCGAA", "PBM E-score of 8-mer": "0.104 ± 0.068"},
      {"sequence": "CCCTGTAA", "PBM E-score of 8-mer": "0.137 ± 0.0029"},
      {"sequence": "TCATTGGA", "PBM E-score of 8-mer": "-0.0638 ± 0.031"},
      {"sequence": "GCCTGTGA", "PBM E-score of 8-mer": "0.187 ± 0.0033"},
      {"sequence": "TTCGCCAA", "PBM E-score of 8-mer": "0.124 ± 0.054"},
      {"sequence": "GGATCCAC", "PBM E-score of 8-mer": "-0.00958 ± 0.069"},
      {"sequence": "GCAGTGGA", "PBM E-score of 8-mer": "-0.261 ± 0.065"},
      {"sequence": "TCTGAGAA", "PBM E-score of 8-mer": "-0.238 ± 0.12"},
      {"sequence": "TAGGGCGA", "PBM E-score of 8-mer": "-0.00769 ± 0.086"},
      {"sequence": "AGGGGTGG", "PBM E-score of 8-mer": "0.147 ± 0.069"},
      {"sequence": "AGTAGCCC", "PBM E-score of 8-mer": "-0.239 ± 0.026"},
      {"sequence": "CCACACCA", "PBM E-score of 8-mer": "0.314 ± 0.057"},
      {"sequence": "CATTCACA", "PBM E-score of 8-mer": "0.427 ± 0.014"},
      {"sequence": "ACGCGTGA", "PBM E-score of 8-mer": "0.407 ± 0.0058"},
      {"sequence": "GCTCACAA", "PBM E-score of 8-mer": "0.174 ± 0.018"},
      {"sequence": "AGCTGTGA", "PBM E-score of 8-mer": "0.393 ± 0.0083"},
      {"sequence": "GTGTCGCA", "PBM E-score of 8-mer": "0.367 ± 0.021"},
      {"sequence": "ATAGGCTG", "PBM E-score of 8-mer": "0.0188 ± 0.056"},
      {"sequence": "GACACCGA", "PBM E-score of 8-mer": "0.293 ± 0.0048"},
      {"sequence": "GAATCGTA", "PBM E-score of 8-mer": "-0.0254 ± 0.00061"},
      {"sequence": "ACGGTGTG", "PBM E-score of 8-mer": "0.3578 ± 0.0014"},
      {"sequence": "CATTGTCG", "PBM E-score of 8-mer": "0.038 ± 0.0095"},
      {"sequence": "TCTGTTAA", "PBM E-score of 8-mer": "0.131 ± 0.02"},
      {"sequence": "ACGATCTC", "PBM E-score of 8-mer": "0.0369 ± 0.034"},
      {"sequence": "GAGTGACA", "PBM E-score of 8-mer": "0.343 ± 0.033"},
      {"sequence": "GTGTTAAC", "PBM E-score of 8-mer": "0.4543 ± 0.0026"},
      {"sequence": "CACACCTG", "PBM E-score of 8-mer": "0.479 ± 0.0072"},
      {"sequence": "TAGATCCA", "PBM E-score of 8-mer": "-0.288 ± 0.061"},
      {"sequence": "ATATGTGA", "PBM E-score of 8-mer": "0.242 ± 0.055"},
      {"sequence": "CGAAAACC", "PBM E-score of 8-mer": "-0.297 ± 0.0092"},
      {"sequence": "AATCTCTC", "PBM E-score of 8-mer": "-0.1 ± 0.11"},
      {"sequence": "GGCGTCAA", "PBM E-score of 8-mer": "0.412 ± 0.018"},
      {"sequence": "ATAACACC", "PBM E-score of 8-mer": "0.457 ± 0.0069"},
      {"sequence": "CTAGCACC", "PBM E-score of 8-mer": "0.415 ± 0.014"},
      {"sequence": "AACCTCCG", "PBM E-score of 8-mer": "0.0095 ± 0.07"},
      {"sequence": "CTTGTCAA", "PBM E-score of 8-mer": "0.355 ± 0.0065"},
      {"sequence": "CCCGACAC", "PBM E-score of 8-mer": "0.367 ± 0.017"},
      {"sequence": "ACGTGTTA", "PBM E-score of 8-mer": "0.431 ± 0.015"},
      {"sequence": "ATCACGCG", "PBM E-score of 8-mer": "0.357 ± 0.012"},
      {"sequence": "CCGCTCTC", "PBM E-score of 8-mer": "-0.00942 ± 0.013"},
      {"sequence": "CGAGATAC", "PBM E-score of 8-mer": "-0.0218 ± 0.054"},
      {"sequence": "GGTGCCAA", "PBM E-score of 8-mer": "0.447 ± 0.0064"},
      {"sequence": "ACGAAGCC", "PBM E-score of 8-mer": "-0.00822 ± 0.065"},
      {"sequence": "ATCGCGCC", "PBM E-score of 8-mer": "0.4021 ± 0.0011"},
      {"sequence": "AGGAAAAT", "PBM E-score of 8-mer": "-0.182 ± 0.018"},
      {"sequence": "TCGTGACA", "PBM E-score of 8-mer": "0.325 ± 0.0037"},
      {"sequence": "AAGTGCTG", "PBM E-score of 8-mer": "0.246 ± 0.04"},
      {"sequence": "AAGGCGTA", "PBM E-score of 8-mer": "0.153 ± 0.028"},
      {"sequence": "GCACGCGA", "PBM E-score of 8-mer": "0.186 ± 0.025"},
      {"sequence": "AAGCTCTA", "PBM E-score of 8-mer": "-0.245 ± 0.027"},
      {"sequence": "TGTTAACA", "PBM E-score of 8-mer": "0.421 ± 0.029"},
      {"sequence": "CCTAACTC", "PBM E-score of 8-mer": "-0.0227 ± 0.032"}
    ]}
  ]
}
